The results in this text go back to PubChem BioAssay AID588726 (The Scripps Research Institute Molecular Screening Center, 2011).

In all, about 360,000 compounds went through this assay and about 8,200 (2.3%) were called active. For the sample, actives were picked, then their nearest neighbours and some compounds at random. A number with no mark means an inactive call. No stated cut-off is given here; in the data, active means inhibition above about 27%; inactive means the rest.

For orientation: inhibition means the relative decrease from the control value, in per cent.

The assay deals with Fructose-bisphosphate aldolase (Mycobacterium tuberculosis (strain ATCC 25618 / H37Rv)) (UniProt P9WQA3). Put plainly: Mtb FBA enzyme inhibitors, primary screen, biochemical, fluorescence, strain H37Rv (AID 588726).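 Further: 0% = vehicle and 100% = reference inhibitor.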 Particulars: purified M. tuberculosis FBA, fluorescence read-out, at 1 µM, active compounds read high.
Sequence of Fructose-bisphosphate aldolase (Mycobacterium tuberculosis (strain ATCC 25618 / H37Rv)) (P9WQA3 whole entry, looked up): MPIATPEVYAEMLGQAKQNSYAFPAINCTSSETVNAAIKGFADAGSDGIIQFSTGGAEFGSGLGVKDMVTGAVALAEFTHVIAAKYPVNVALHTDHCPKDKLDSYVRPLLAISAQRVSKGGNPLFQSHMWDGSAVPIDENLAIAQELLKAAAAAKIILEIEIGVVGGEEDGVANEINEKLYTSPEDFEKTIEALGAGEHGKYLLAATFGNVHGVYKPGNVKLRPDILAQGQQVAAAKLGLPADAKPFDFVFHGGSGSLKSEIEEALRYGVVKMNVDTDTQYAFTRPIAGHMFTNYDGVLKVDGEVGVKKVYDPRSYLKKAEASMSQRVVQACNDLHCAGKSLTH
With `COc1ccc(-c2cc3ccc(OCc4nn[nH]n4)cc3oc2=O)cc1`, the inhibition was 734% [above what the read-out allows, likely interference] (active). The figure for `C/C(=N\NC(=O)c1ccc(CSc2nc(C)cc(C)n2)cc1)C1CCCCC1` is -4.8%. Turning to `COc1ccc(C2=NS(=O)(=O)N(C)C(C(=O)N(C)Cc3ccccc3)=C2)cc1`, the inhibition was 4.86%.

Take `OCC1(CO)CC2(C1)CC(CO)(CO)C2`: the inhibition was 0.01%.

Turning to `CC1(C)Cc2c(sc3nc(SCC(=O)NCc4ccccc4)n(-c4ccccc4)c(=O)c23)CS1`, the inhibition was 1.67%. With `Cc1ccc(CSCC(=O)N(C)CC(=O)Nc2ccc(C)cc2)cc1` the figure was -2.58%; with `CCOC(=O)COc1nc(C)cc(C(F)(F)F)c1C#N`, 75.7% (active); with `CC(C)C(=O)Nc1oc(-c2ccccc2)cc1C#N`, 1.2%. With `O=C(N/N=C/c1cccc2cccnc12)[C@H]1C[C@@H]1c1ccccc1` the figure was -0.16%; with `CC(=O)N1CCN(C(=O)c2cc(-c3ccc(C)o3)nc3ccccc23)CC1`, 131% (active); with `O=C(CSc1nc(-c2ccccc2)cs1)Nc1cccc([N+](=O)[O-])c1`, 0.01%. The figure for `COCc1c(N)c(C)nc(Cl)c1C#N` is 7.26%; for `CCOc1ccc(CCNC(=O)COC(=O)C2CCN(c3ccc(C(F)(F)F)cn3)CC2)cc1OCC` it is 2.79%.

With `CN(CC(=O)NCCc1ccccn1)S(=O)(=O)c1ccc(Cl)cc1`, the inhibition is -1.58%. The figure for `COc1ccc(CCNS(=O)(=O)c2ccc(F)cc2)cc1OC` is 0.71%; for `Cc1ccc(OCC(=O)Nc2ccccc2Sc2ccc(Cl)cc2)c([N+](=O)[O-])n1` it is -0.96%; for `Cc1cc(C(=O)OCC(=O)Nc2nnc(C(C)C)s2)c2ccccc2n1` it is 1.64%.

As for `Cn1cnnc1Sc1ccc(CN2CCN(C3CCCC3)C(CCO)C2)o1` (stereo not given), the inhibition is -0.65%. With `CC1(C)C(=O)C2(CCCCC2)C(=O)OC1c1cccs1` (stereo not given) the figure was -0.98%; with `O=C(COc1ccccc1Cl)Nn1cnnc1`, 0.49%; with `COc1ccc(CN(C)C(=O)c2cc(-c3ccc(C)cc3C)nc3ccccc23)c(OC)c1OC`, -0.53%.

Take `CCOC(=O)C=Cc1ccc(C(=O)OCC)[nH]1`: the inhibition was -4.99%. Turning to `O=C(NCc1cccnc1)c1cc(C2CCCN(C(=O)C3CCCCC3)C2)on1` (stereo not given), the inhibition is 1.09%. The figure for `CCOc1ccc(N(CC(=O)Nc2ccccc2F)S(=O)(=O)c2c(C)[nH]c(=O)[nH]c2=O)cc1` is 0.28%; for `O=c1oc2c(CN3CCCCC3)c(O)ccc2c2c1CCCCC2` it is 502% [above what the read-out allows, likely interference] (active); for `CCNC(=S)N(CCN(CC)CC)Cc1cc2cc3c(cc2[nH]c1=O)OCCO3` it is 22%. With `COCCN(CCOC)c1nc(N)c2c(N)nc3c(c2c1C#N)CC(=O)N3Cc1ccc(Cl)cc1` the figure was 32.8% (active). With `CC(c1nnc(SCC(=O)Nc2sccc2C#N)n1-c1ccc(Cl)cc1)N(C)C` (stereo not given) the figure was -0.06%. Consider `CC1CCN(S(=O)(=O)c2ccc3c(ccn3CC(=O)O)c2)CC1`, for which the inhibition is -0.33%. The figure for `CC(=O)Nc1ccc(-c2nc3ccccc3o2)cc1` is 60.6% (active); for `Cc1cc(=O)oc2c1ccc1ccccc12` it is 37% (active); for `O=C(CN1CCN(S(=O)(=O)c2ccc(Cl)s2)CC1)N1CCCCC1` it is 5.01%. The figure for `O=C1C2C3C=CC(C3)C2C(=O)N1c1ccc(S(=O)(=O)Nc2nccs2)cc1` (stereo not given) is -2.35%. With `COc1ccc(N(CC(=O)Nc2ccc(F)c(F)c2)S(=O)(=O)c2c(C)[nH]c(=O)[nH]c2=O)cc1` the figure was 0.84%; with `CC(=O)c1nn(-c2ccccc2)c(=Nc2ccccc2)cc1C`, 2.4%. For `CCc1ccc(-c2cc(C(=O)NN3CCN(C)CC3)c3ccccc3n2)cc1`, the inhibition is 0.75%.

On to `CCn1c(=N)c(C(=O)NCCCOC)cc2c(=O)n3cccc(C)c3nc21`, for which the inhibition is 661% [above what the read-out allows, likely interference] (active).

Consider `O=C(CNS(=O)(=O)c1ccc2ccccc2c1)Nc1ccc(F)c(F)c1F`, for which the inhibition was 1.83%. `CCc1nnc(NC(=O)CSc2nc3ccccc3c(=O)n2CCCOC)s1`: the inhibition was -4.95%.

With `N#Cc1c(N)nc2c(c1N)CC(C(F)(F)F)O2` (stereo not given), the inhibition is 0.26%.

Consider `CCC1CCCCN1C(=O)CSc1nc2c(c(=O)n(C)c(=O)n2C)n1C` (stereo not given), for which the inhibition was 0.65%. With `C=CCn1c(N)c(S(=O)(=O)c2cccs2)c2nc3ccccc3nc21` the figure was 163% (active); with `COc1ccc2c(c1)CC[C@@H]1[C@@H]2CC[C@]2(C)C(=O)CC[C@@H]12`, 0.88%. As to `CCC(Cc1ccccc1)NC(=O)C1CCCCC1` (stereo not given), the inhibition was -3.87%. Turning to `Cn1c(=O)c2c(nc(N3CCOCC3)n2CCNC2=NCCC2)n(C)c1=O`, the inhibition is 0.36%. With `CC=CCn1c(SCCCc2ccccc2)nc2c1c(=O)[nH]c(=O)n2C` the figure was 4.11%; with `O=C(NCc1ccc(F)cc1)c1cc(C2CCCCN2C(=O)C2CCCCC2)on1` (stereo not given), -0.56%. With `CSCC[C@H](NC(=O)NC1CCCC1)C(=O)O` the figure was -1.95%; with `CCCn1c(=O)c(C(=O)Nc2cc(C)ccn2)c(O)c2ccccc21`, 1.3%; with `CC(=O)c1sc2nc(SCC(=O)N3CCCCC3)[nH]c(=O)c2c1C`, 30.5% (active).

In the case of `c1ccc(CSc2ncnc3c2sc2nc(N4CCOCC4)c4c(c23)CCCC4)cc1`, the inhibition was 3.1%.

On to `CC/C(C)=N/Nc1nc2sc3c(c2c(=O)[nH]1)CC(C)(C)OC3`, for which the inhibition is 21.5%.

Regarding `O=C(COc1ccc(Cl)cc1)NCc1nnc(SCC(=O)NCC2CCCO2)o1` (stereo not given), the inhibition is 5.04%. Regarding `CSCCNC(=O)c1ccc2nc(Cc3ccccc3F)oc2c1`, the inhibition is 3.27%. Turning to `CC(CO)NCC12CC3CC(CC(C3)C1)C2` (stereo not given), the inhibition is -1.08%. The figure for `CCSc1ccccc1C(=O)NCc1ccc(OC)cc1` is -3.44%. For `O=C(Nc1ccccc1)c1ccccc1NC(=O)C(F)(F)F`, the inhibition is -0.1%. In the case of `COc1ccc(-c2ccc3c(c2)[C@@H]2C[C@H](N(C)S(=O)(=O)c4ccccc4)[C@H]([C@H](C)O)C(=O)N2CC3)cc1`, the inhibition was 4.15%. For the molecule `Cc1ccccc1Cn1nc(C)c(NC(=O)C(F)(F)F)c1C`, the inhibition was -0.53%. With `O=C(OCC(=O)N(CCc1ccccc1)Cc1ccccc1)c1ccccc1[N+](=O)[O-]` the figure was -2.21%; with `CSCCC(NC(=O)c1ccco1)C(=O)NCCc1ccc(F)cc1` (stereo not given), 0.46%; with `COc1ccc2oc(N)nc2c1`, 0.46%. With `Cc1cc2oc3ccc(NCCC4CCCN4C)cc3c(=O)c2cc1C` (stereo not given) the figure was -0.55%. For `COc1ccccc1N1CCN(S(=O)(=O)CCNC(=O)c2ccc(OC(C)C)cc2)CC1`, the inhibition was -0.15%. With `CCCc1cc(=O)[nH]c(SCc2cc(=O)oc3c(C)c(C)ccc23)n1` the figure was -1.06%; with `O=C(COc1ccc2c3c(c(=O)oc2c1)CCCC3)NCC(O)c1ccccc1` (stereo not given), 15.8%. The figure for `COc1cc(NC(=O)CSC(=S)N2CCCC2)c(OC)cc1Cl` is 9.36%. The figure for `Cc1ccccc1NC(=O)Cn1c(=O)n(CC2CCCO2)c(=O)c2ccccc21` (stereo not given) is 2.56%. Turning to `COc1ccc(CCN(Cc2cc3cccc(C)c3[nH]c2=O)C(=O)N2CCCC2)cc1OC`, the inhibition is 0.64%. The figure for `COc1ccc(-n2cc(CN(C)Cc3n[nH]c(=O)[nH]3)c(-c3cccc(F)c3)n2)cc1` is 33.1% (active); for `CCOC(=O)c1c(C)oc2cc(Br)c(OCC(N)=O)cc12` it is 5.33%; for `FC(F)Oc1ccccc1C1CC(c2ccc(Br)s2)Nc2ncnn21` (stereo not given) it is 1.95%. The figure for `C[C@H](CO)N1C[C@H](C)[C@@H](CN(C)S(=O)(=O)c2ccc(F)cc2)OCc2cnnn2CCCC1=O` is -1.18%; for `CC(C)CC(=O)N=C1SC2CS(=O)(=O)CC2N1CCc1ccccc1` (stereo not given) it is -1.54%. The figure for `Cc1ccc(-c2nn(-c3cccc(F)c3)cc2CNCCc2ccncc2)o1` is 3.67%.

Regarding `CC(NCCc1ccc(S(N)(=O)=O)cc1)C(=O)NCc1ccccc1` (stereo not given), the inhibition was 0.46%. The figure for `O=C(O)/C=C/c1cn(-c2ccccc2)nc1-c1cccs1` is 57.3% (active). Turning to `CCOc1ccc(-c2nc(C)sc2CC(=O)O)cc1`, the inhibition was 5.29%.

In the case of `COc1cc2c(cc1OC)C(C(C)C)=NC(C)(C)C2`, the inhibition is 140% (active). The figure for `CC(Oc1cc2oc(=O)c3c(c2cc1Cl)CCCC3)C(=O)NCc1ccncc1` (stereo not given) is 26.1%.

With `CC(=O)Nc1ccc(S(=O)(=O)NCC(=O)OCc2cc(=O)oc3ccc4ccccc4c23)cc1`, the inhibition is 124% (active).

Turning to `CC(=O)c1c(OCC(=O)N(C)C2CCCCC2)ccc2c(C)cc(=O)oc12`, the inhibition was 9.58%. For `CC1(C)CC(=O)c2cc(OCC(=O)NCC3CCCO3)ccc2O1` (stereo not given), the inhibition was 78.8% (active). On to `Cc1ccc(S(=O)(=O)N2CCN(C(=O)COC(=O)c3c(C)cc(C)cc3C)CC2)c(C)c1`, for which the inhibition is -1.2%. With `COC(=O)C1(CCSC)NC(c2ccc(OC)cc2OC)C2C(=O)N(c3cccc(C(C)=O)c3)C(=O)C21` (stereo not given) the figure was 1.37%; with `O=C1CCC(=O)N1CCOP1(=O)COc2ccccc2OC1`, 3.44%; with `Cc1c(C(=O)Nc2cccc(Cl)c2)cn2c(nc3ccccc32)c1C#N`, -0.2%. With `O=C(NCc1ccccc1)c1onc(CSc2nc3ccccc3[nH]2)c1C(=O)NCc1ccccc1` the figure was 27.9% (active); with `O=C1NC2(CCCCC2)N=C1c1ccccc1`, 1.74%; with `CC(=O)NS(=O)(=O)c1ccc(NC(=O)/C=C/c2ccccc2Cl)cc1`, 6.43%.
